Among the data in PMC10726135, “HNF4α isoforms regulate the circadian balance between carbohydrate and lipid metabolism in the liver” are binding signal values, retold here.

Over roughly 18,000 sequences, “log2 normalized intensity” has its median near 0.39; the highest 2% begin near 6.6. For the sample, the highest values were picked, then their nearest neighbours and some sequences at random.

This assay concerns the target T1, HNF4alpha2 (COS-7 nuclear extract) (Homo sapiens, UniProt P41235 1-474).
T1 sequence: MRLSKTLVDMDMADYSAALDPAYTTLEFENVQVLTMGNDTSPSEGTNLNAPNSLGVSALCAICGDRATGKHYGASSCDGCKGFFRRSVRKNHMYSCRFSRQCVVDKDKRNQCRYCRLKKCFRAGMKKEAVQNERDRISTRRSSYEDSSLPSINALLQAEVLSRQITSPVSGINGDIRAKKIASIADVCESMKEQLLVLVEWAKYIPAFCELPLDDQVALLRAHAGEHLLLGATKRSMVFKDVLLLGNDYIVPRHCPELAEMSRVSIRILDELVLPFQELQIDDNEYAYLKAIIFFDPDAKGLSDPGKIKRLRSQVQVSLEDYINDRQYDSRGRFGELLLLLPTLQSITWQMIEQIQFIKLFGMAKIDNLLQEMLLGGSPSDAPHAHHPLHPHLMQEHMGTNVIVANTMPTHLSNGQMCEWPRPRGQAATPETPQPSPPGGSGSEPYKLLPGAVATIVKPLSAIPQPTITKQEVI
The experiment in a line: protein-binding microarray; COS-7 nuclear extract on double-stranded Agilent 4x180k PBM; binding buffer, salt, pH and temperature not given in the material; high values mean tight binding. The settings on record: chain copies: 2; label: 3' end of strand 1 on the slide; dsDNA, one strand shown. In outline:
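Nuclear extracts of COS-7 cells transiently transfected with a human HNF4α isoform were applied to a custom Agilent SurePrint G3 4x180k array bearing ~44,000 double-stranded ~60-nt test sequences, each in quadruplicate. The bound protein was imaged on an Agilent G2565CA scanner at 2-µm resolution. Binding signal is the normalized, background-corrected gProcessedSignal from Agilent software.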
With “CAAAGTCCGCTTGCCTGAGGGTCATGACTAGCCTAGGGAGATTAGAGTATCGGTCGA”, the binding signal was 2.26 log2 normalized intensity.

As to “TGGCTAAGACAGGGGCTATTTCTGACCTTTGCCTAGGGAGATTAGAGTATCGGTCGA”, the binding signal turned out to be 6.5 log2 normalized intensity.

As to “CCAAAGTCCAAAGTCCAGTCTTATCTGAGAGCCTAGGGAGATTAGAGTATCGGTCGA”, the binding signal is 7.12 log2 normalized intensity.

With “GAACTTTGACCACCTACTGTTTGTGCAGAGGCCTAGGGAGATTAGAGTATCGGTCGA”, the binding signal was 4.13 log2 normalized intensity.

As for “TGCAAGTTACCTTGGGGTCAAAGTACATCCGCCTAGGGAGATTAGAGTATCGGTCGA”, the binding signal was 8.65 log2 normalized intensity.

For the sequence “ATGCCAGATGACCTTTGCCCTTGACTTTTTGCCTAGGGAGATTAGAGTATCGGTCGA”, the binding signal came out at 8.55 log2 normalized intensity.

Take “GCCTGCCCCTCTGACCTCTCCTCCTACCTTGCCTAGGGAGATTAGAGTATCGGTCGA”: the binding signal is 3.24 log2 normalized intensity.

As to “CCTGGCCATTTCTCAGGTTGTGTTTGCAGTGCCTAGGGAGATTAGAGTATCGGTCGA”, the binding signal came to 1.53 log2 normalized intensity.

For the sequence “CTGGGGCCACCCTCCTCTCTGGGTCAAAGGGCCTAGGGAGATTAGAGTATCGGTCGA”, the binding signal was 4.74 log2 normalized intensity.

For “GGAATGTTGCTGTGCTGCCCTCTTGTGGCCGCCTAGGGAGATTAGAGTATCGGTCGA”, the binding signal turned out to be 1.66 log2 normalized intensity.

Take “CTATTGCAGTAACGGCAGGGTTGTGCAGGAGCCTAGGGAGATTAGAGTATCGGTCGA”: the binding signal stood at 0.453 log2 normalized intensity.

For “CTCTGATCCTAGTCTTTGCCCCACTGCAAGGCCTAGGGAGATTAGAGTATCGGTCGA”, the binding signal amounted to 2.95 log2 normalized intensity.

As to “TATACAAGAAAGAAAGAATGTTTGCTTCTGGCCTAGGGAGATTAGAGTATCGGTCGA”, the binding signal amounted to -0.716 log2 normalized intensity.

“GCATTCCACCAAATCTTACCTAAGGAAGTTGCCTAGGGAGATTAGAGTATCGGTCGA”: the binding signal was -0.954 log2 normalized intensity.

Consider “AGATTCGGTGAGGGATTGTTTAGGTACAAAGCCTAGGGAGATTAGAGTATCGGTCGA”, for which the binding signal came to 1.53 log2 normalized intensity.

Take “AAAAAACCCTAGAGATGTACACAGTTCAAAGCCTAGGGAGATTAGAGTATCGGTCGA”: the binding signal is -0.874 log2 normalized intensity.

Regarding “AAGCACATACTTCTTCCTGTTTGACCTTCGGCCTAGGGAGATTAGAGTATCGGTCGA”, the binding signal was found to be 5.02 log2 normalized intensity.

“CCCTCCTTAAGACCTAGATGGAATGTTGTGGCCTAGGGAGATTAGAGTATCGGTCGA”: the binding signal turned out to be 1.29 log2 normalized intensity.

Take “AATCGACCTTTAGCACCGTAAGAGAGTATTGCCTAGGGAGATTAGAGTATCGGTCGA”: the binding signal was 3.82 log2 normalized intensity.

As to “ATGACCTTTGAGCAATAGGAAATGGGAGGGGCCTAGGGAGATTAGAGTATCGGTCGA”, the binding signal came to 2.34 log2 normalized intensity.

As for “CAACCAAGTCCATCTGTATTGCCTCCTTTGGCCTAGGGAGATTAGAGTATCGGTCGA”, the binding signal was 1.08 log2 normalized intensity.

Consider “GCAGATGTGTCTTTATAACAGACTGTAGGCGCCTAGGGAGATTAGAGTATCGGTCGA”, for which the binding signal was 0.596 log2 normalized intensity.

As to “GTAAACTCCCTTTGATGCGGTCAGAGTTCAGCCTAGGGAGATTAGAGTATCGGTCGA”, the binding signal was 3.08 log2 normalized intensity.

Turning to “TTCCCTAAGATTCTGGTCAAAGGTCAATGAGCCTAGGGAGATTAGAGTATCGGTCGA”, the binding signal stood at 7.36 log2 normalized intensity.

In the case of “TCTTTGTTCAGAGGGCATGTTGAGTGGAATGCCTAGGGAGATTAGAGTATCGGTCGA”, the binding signal is 2.13 log2 normalized intensity.

As for “CAGTTATCAGACAGAGGAATTCAGCAGGATGCCTAGGGAGATTAGAGTATCGGTCGA”, the binding signal was -0.611 log2 normalized intensity.

Take “AACTAGCAACTTGGACCTTGATAGGAGTTAGCCTAGGGAGATTAGAGTATCGGTCGA”: the binding signal was found to be 2.88 log2 normalized intensity.

For the sequence “CGAGCATGGCCGCTCCGCGAGGTGAGCCATGCCTAGGGAGATTAGAGTATCGGTCGA”, the binding signal is 0.717 log2 normalized intensity.

As for “CTGGAGTCCAAAGGTCAGCAAGCCTGGAGTGCCTAGGGAGATTAGAGTATCGGTCGA”, the binding signal stood at 6.88 log2 normalized intensity.

Regarding “ATGTCTCCAGAAACCAACCTTTGATCATTCGCCTAGGGAGATTAGAGTATCGGTCGA”, the binding signal came out at 4.87 log2 normalized intensity.

Take “TAACCCTACAGTCCTGCCACATCCCCCACAGCCTAGGGAGATTAGAGTATCGGTCGA”: the binding signal worked out at 4.26 log2 normalized intensity.

For “GAGGCAGCAAGGTCAAAGTGCGTCCTGTGGGCCTAGGGAGATTAGAGTATCGGTCGA”, the binding signal worked out at 3.92 log2 normalized intensity.

As for “TGCCCCAGGAATGCCTTTTCTTTCATGTTGGCCTAGGGAGATTAGAGTATCGGTCGA”, the binding signal is 1.43 log2 normalized intensity.

As for “CCTTGCTATGGAGTGGACTTTGGCTTATGCGCCTAGGGAGATTAGAGTATCGGTCGA”, the binding signal is 6.18 log2 normalized intensity.

In the case of “GGGCCCTGACCTCAAGTGACCTTTGACCTCGCCTAGGGAGATTAGAGTATCGGTCGA”, the binding signal is 12.1 log2 normalized intensity.

On to “AGTTTGCCACGGTCAGCAATGTGGACTTTGGCCTAGGGAGATTAGAGTATCGGTCGA”, for which the binding signal was found to be 6.18 log2 normalized intensity.

With “GTTACCTTGGGGTCAAAGTACATCCCCTAAGCCTAGGGAGATTAGAGTATCGGTCGA”, the binding signal stood at 6.4 log2 normalized intensity.

With “AGAACCTGCCCATGACCTTTGGACTGTGACGCCTAGGGAGATTAGAGTATCGGTCGA”, the binding signal came to 9.54 log2 normalized intensity.

With “GAGGTGTCAGCCACCCCTCCTCCTGGGGGCGCCTAGGGAGATTAGAGTATCGGTCGA”, the binding signal is 2.64 log2 normalized intensity.

Take “TCTAAGACATAACACAGGTGACCTTTGCTCGCCTAGGGAGATTAGAGTATCGGTCGA”: the binding signal is 8.37 log2 normalized intensity.

With “GGTGAAATAGCTGAACTATTTAAGGCCTTTGCCTAGGGAGATTAGAGTATCGGTCGA”, the binding signal was determined as 0.822 log2 normalized intensity.

As to “AGGGGCTGCTGGGAGTTGTAGTTTTTTGGGGCCTAGGGAGATTAGAGTATCGGTCGA”, the binding signal was 1.54 log2 normalized intensity.
